In PubChem BioAssay AID651640 (Broad Institute, 2012) one finds CPE inhibition data, which are given here for 59 compounds.

Several values for one entry are separate records, joined by “and”; a condition that tells them apart may be missing. Equal values may be shown once. Hit rate of the full screen: of about 350,000 compounds, about 6,000 (1.7%) were called active. Inconclusive results (about 5%) are left out. This is one part of a sample in which actives are shown more often than they occur. Rule as the data show it: active = CPE inhibition above about 20% (passing the limit was not always enough); inconclusive = no clear call, values can overlap the other calls; tested in BHK-21 cells. The source holds several records for some structures; these can differ, active in one and inactive in another.

This assay can be described thus: protection of cells from dengue 2 killing – plate reader, single concentration, primary screen (AID 651640).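 Also: 0% = median of neutral control wells and 100% = median of positive control wells.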 As to conditions: DENV2-infected cells, cytopathic effect rescue, at 9.99 µM, stronger effect = higher value. (Cytopathic effects are the visible damage that an infection or toxin causes in cultured cells.)
As for `C[C@H]1CN([C@@H](C)CO)C(=O)c2cc(NS(=O)(=O)c3cccs3)ccc2O[C@@H]1CN(C)C(=O)Nc1ccccc1`, the CPE inhibition is 22.2% (active).

As for `O=C(C[C@@H]1CC[C@@H](NS(=O)(=O)c2ccccc2)[C@H](CO)O1)NCc1ccc(Cl)c(Cl)c1`, the CPE inhibition was 3.78% (inactive).

Consider `O=C(C[C@H]1CC[C@H](NC(=O)CCN2CCCCC2)[C@@H](CO)O1)Nc1ccccc1`, for which the CPE inhibition was -7.71% (inactive).

With `O=C(NCC1CC1)[C@@H]1[C@@H](CO)[C@@H]2Cn3c(ccc(-c4ccccc4)c3=O)[C@H]1N2Cc1nccs1`, the CPE inhibition is -2.52% (inactive).

With `C[C@@H]1CCCCO[C@@H](CN(C)Cc2ccncc2)[C@H](C)CN([C@@H](C)CO)C(=O)c2cc(NS(=O)(=O)c3ccccc3)ccc2O1`, the CPE inhibition was -0.228% (inactive).

With `O=C(O)C1C2C=CC(C2)C1C(=O)NCc1ccccc1` (centres undefined), the CPE inhibition was 23.9% (active).

As to `C[C@@H]1CN([C@H](C)CO)C(=O)Cc2cc(NC(=O)C3CC3)ccc2O[C@H]1CN(C)Cc1ccc(Cl)c(Cl)c1`, the CPE inhibition was -2.59% (inactive).

As to `COCc1cn(CC[C@@H]2CC[C@@H](NC(=O)Cc3cccnc3)[C@@H](CO)O2)nn1`, the CPE inhibition was -4.68% (inactive).

`CN(C)C(=O)c1cccc(-c2ccc3c(c2)[C@@H]2[C@@H](CCN2Cc2nccs2)[C@@H](CO)N3)c1`: the CPE inhibition is -14% (inactive).

For `COCC(=O)N1CC2(C1)CN(Cc1ccccc1F)[C@@H](CO)c1[nH]c3cc(OC)ccc3c12`, the CPE inhibition is 11.2% (inactive).

For `CCCC(=O)Nc1ccc2c(c1)C(=O)N(C)C[C@H](OC)[C@@H](C)CN(C(C)=O)[C@H](C)CO2`, the CPE inhibition is 68% (active).

With `CO[C@H]1CN(C)C(=O)c2ccc(NC(=O)C3CC3)cc2OC[C@H](C)N(CCc2ccccc2)C[C@@H]1C`, the CPE inhibition was 4.92% (inactive).

For the compound `CCOC(=O)[C@H]1[C@H]2COc3ccc(Cl)cc3[C@@H]2N2C(=O)c3cc(C)ccc3NC(=O)[C@@]12C`, the CPE inhibition was 4.71% (inactive).

On to `C[C@@H]1CN([C@@H](C)CO)C(=O)c2cc(NC(=O)C3CCCCC3)ccc2O[C@@H](C)CCCCO[C@@H]1CN(C)C(=O)Nc1ccccc1`, for which the CPE inhibition is -1.11% (inactive).

On to `CO[C@@H]1CN(C)C(=O)c2cc(NC(=O)c3ccc4c(c3)OCO4)ccc2OC[C@H](C)N(CCC(F)(F)F)C[C@H]1C`, for which the CPE inhibition is 2.23% (inactive).

For `C/C=C/c1ccc([C@@H]2[C@H](CO)N(C(=O)c3cnccn3)C23CN(C(C)=O)C3)cc1`, the CPE inhibition is 3.48% (inactive).

In the case of `CC(C)NC(=O)N(C)C[C@@H]1Oc2ccc(NC(=O)Cn3cnnn3)cc2CC(=O)N([C@H](C)CO)C[C@H]1C`, the CPE inhibition is -6.63% (inactive).

For the compound `C[C@H](CO)N1C[C@H](C)[C@@H](CN(C)C(=O)c2cnccn2)Oc2ncc(Br)cc2C1=O`, the CPE inhibition was 17.4% (inactive) and 62.5% (active).

In the case of `N#C[C@H]1[C@H](c2ccc(C#Cc3ccc(F)cc3)cc2)[C@@H](CO)N1C(=O)C1CCCC1`, the CPE inhibition is 22.7% (active).

Consider `C[C@@H]1CN([C@H](C)CO)C(=O)Cc2cc(NC(=O)c3ccncc3)ccc2O[C@H]1CN(C)S(=O)(=O)c1cccs1`, for which the CPE inhibition was 19.1% (inactive).

Take `Nc1nc(SCC(=O)Nc2cc(C(F)(F)F)ccc2Cl)[nH]c(=O)c1NC(=O)c1ccco1`: the CPE inhibition was -1.74% (inactive).

Take `CO[C@H]1CN(C)C(=O)c2cc(NS(=O)(=O)c3ccccc3)ccc2OC[C@H](C)NC[C@@H]1C`: the CPE inhibition was 27.3% (active).

`C[C@H](CO)N1C[C@H](C)[C@@H](CN(C)S(=O)(=O)c2cccs2)OCCCC[C@H](C)Oc2ccc(NS(=O)(=O)c3ccccc3)cc2C1=O`: the CPE inhibition is -5.76% (inactive).

Take `COc1ccc(C2=NN(C(=O)CCC(=O)O)C(c3cccs3)C2)cc1OC` (centres undefined): the CPE inhibition was -2.94% (inactive).

On to `CCCC(=O)N1CCC2(CC1)CN(C(=O)C1CCCCC1)[C@@H](CO)c1[nH]c3cc(OC)ccc3c12`, for which the CPE inhibition was 0.105% (inactive).

Turning to `COc1ccc(C[C@H]2CN3C(=NC[C@H]3C)N2CCNC(=O)CCC2CCCCC2)cc1`, the CPE inhibition is -4.48% (inactive).

Consider `CC(C)C#Cc1ccc([C@H]2[C@H](CO)N3CCCCN(C(=O)c4ccc(F)cc4)C[C@@H]23)cc1`, for which the CPE inhibition was 10.5% (inactive).

For the compound `CCC(=O)Nc1ccc2c(c1)C(=O)N(C)C[C@H](OC)[C@H](C)CN(C(=O)c1ccccc1F)[C@@H](C)CO2`, the CPE inhibition was 23.7% (active).

With `N#Cc1cccc(-c2ccc(C3[C@H]4CNC[C@@H]3N4Cc3cncnc3)cc2)c1` (some centres undefined), the CPE inhibition was -5.94% (inactive).

For `CC/C=C/C(=O)N1CC2(CC(c3cccc(NC(=O)CC)c3)=NO2)C[C@H]1C(N)=O` (some centres undefined), the CPE inhibition was -7.83% (inactive).

For `COc1ccccc1S(=O)(=O)N[C@H]1CC[C@@H](CC(=O)NCc2cc(F)cc(F)c2)O[C@H]1CO`, the CPE inhibition was -1.83% (inactive).

`COc1ccccc1NC(=O)N[C@H]1CC[C@@H](CC(=O)N[C@@H](C)c2ccccc2)O[C@H]1CO`: the CPE inhibition is 3.47% (inactive).

Take `CCCC#Cc1ccc([C@H]2[C@H]3CN(Cc4cncnc4)CCCCN3[C@H]2CO)cc1`: the CPE inhibition was -10.9% (inactive).

Take `C[C@H]1CN([C@@H](C)CO)C(=O)c2cc(N(C)C)ccc2O[C@@H]1CN(C)Cc1ccccc1`: the CPE inhibition is 1.9% (inactive).

Turning to `C[C@@H]1CN([C@@H](C)CO)C(=O)c2cc(NC(=O)Cc3ccccc3)ccc2O[C@@H]1CN(C)Cc1ccc(Oc2ccccc2)cc1`, the CPE inhibition was -2.18% (inactive).

Take `CC(C)c1cn(CC[C@@H]2CC[C@@H](NC(=O)C3CCC3)[C@@H](CO)O2)nn1`: the CPE inhibition is -3.48% (inactive).

On to `C[C@H](O)C#Cc1cnc2c(c1)C(=O)N([C@H](C)CO)C[C@H](C)[C@@H](CN(C)C(=O)Nc1ccc(F)cc1)O2`, for which the CPE inhibition is 8.69% (inactive).

As for `CC1(C)CN(Cc2cccnc2)C(=O)[C@H]1CC(=O)Nc1ccc(Br)cc1`, the CPE inhibition is 30.1% (active).

Turning to `COc1ccc(NC(=O)Nc2ccc3c(c2)C(=O)N([C@@H](C)CO)C[C@H](C)[C@@H](CN(C)Cc2ccc4c(c2)OCO4)O3)cc1`, the CPE inhibition was 31.5% (active).

With `Cn1cnc(S(=O)(=O)N2C[C@@H]3N[C@H](C2)C3c2ccc(/C=C/c3ccccc3)cc2)c1` (some centres undefined), the CPE inhibition was 1.24% (inactive) and -2.99% (inactive).

With `COc1ccc2c3c([nH]c2c1)[C@H](CO)N(Cc1cccc(F)c1)CC31CCN(CC2CC2)CC1`, the CPE inhibition is -32.6% (inactive).

For the compound `CCCN1C(=O)c2[nH]nc(-c3ccccc3)c2C1c1ccccc1` (centres undefined), the CPE inhibition was 1.19% (inactive).

As for `Cc1ccccc1OCCC(=O)OCC(=O)NC(C)c1ccccc1` (centres undefined), the CPE inhibition was 4.9% (inactive).

Regarding `C[C@@H]1CN([C@@H](C)CO)C(=O)Cc2cc(NC(=O)Cc3ccccc3)ccc2O[C@@H]1CN(C)C(=O)Nc1ccc2c(c1)OCO2`, the CPE inhibition is -7.53% (inactive).

Take `CCCCN(C(C)=O)c1ccc2c(c1)C1CC2CCN1Cc1ccccc1` (centres undefined): the CPE inhibition is 42.3% (active).

Take `COc1ccc(C#Cc2cccc(-c3nc(C(=O)O)cc4c3[C@@H](CCO)N(S(=O)C(C)(C)C)C4)c2)cc1OC` (some centres undefined): the CPE inhibition was 0.722% (inactive).

Consider `C[C@H](CO)N1C[C@H](C)[C@@H](CN(C)S(=O)(=O)c2cn(C)cn2)OCCCC[C@H](C)Oc2ccc(NC(=O)Cc3ccccc3)cc2C1=O`, for which the CPE inhibition is 123% (active).

On to `CN1OC[C@@H]2CN(C(=O)c3ccc(-c4ccccc4)cc3)[C@H](c3ccc(-c4cccc(F)c4)cc3)C[C@@H]21`, for which the CPE inhibition is -4.1% (inactive).

With `COc1ccccc1CN1CC[C@@H]2[C@@H](CO)Nc3ccc(C#Cc4ccccc4)cc3[C@@H]21`, the CPE inhibition was -32.6% (inactive).

For `Cc1noc(C)c1S(=O)(=O)Nc1ccc2c(c1)C(=O)N([C@@H](C)CO)C[C@H](C)[C@H](CN(C)C(=O)Nc1ccc(C(F)(F)F)cc1)O2`, the CPE inhibition was -2.38% (inactive).

Consider `CO[C@@H]1CN(C)C(=O)c2cc(NS(=O)(=O)c3ccccc3)ccc2OC[C@@H](C)N(C(=O)NC(C)C)C[C@@H]1C`, for which the CPE inhibition is 10.4% (inactive).

Turning to `O=C(COc1ccc2c3c(c(=O)oc2c1)CCC3)NC1CCCCC1`, the CPE inhibition was 2.16% (inactive).

In the case of `C[C@@H]1CN([C@@H](C)CO)C(=O)c2cccc(NC(=O)C3CC3)c2O[C@@H]1CN(C)C`, the CPE inhibition was 11.8% (inactive).

On to `CCCC(=O)Nc1ccc2c(c1)C(=O)N(C)[C@H]1CC[C@@H](CC(=O)NCc3ccccc3)O[C@@H]1CO2`, for which the CPE inhibition is -7.15% (inactive).

Turning to `O=S(=O)(Nc1ncnc2sccc12)c1cccc(F)c1`, the CPE inhibition is -1.13% (inactive).

With `Cc1ccc(-c2ccc(CN3C(C)C(=O)N(Cc4cn(CCC5OCCCO5)nn4)CCS3(=O)=O)cc2)cc1` (centres undefined), the CPE inhibition is 86.5% (active).

Consider `CO[C@@H]1CN(C)C(=O)c2cc(NC(=O)C3CCOCC3)ccc2OC[C@H](C)N(Cc2cccnc2)C[C@@H]1C`, for which the CPE inhibition was -1.61% (inactive).

For `CC(C)NC(=O)N(C)C[C@H]1Oc2ccc(NS(C)(=O)=O)cc2CC(=O)N([C@@H](C)CO)C[C@H]1C`, the CPE inhibition is -8.84% (inactive).

With `COc1ccccc1NC(=O)N1C[C@H]2[C@@H](c3ccccc31)[C@H](CO)N2Cc1ccc2c(c1)OCO2`, the CPE inhibition was 55.6% (active).
